Screening data: PubChem, National Center for Advancing Translational Sciences (NCATS)
TRHR enhancer = TRH receptor (human) allosteric enhancement; TRHR cells, fluo-8 calcium fluorescence, EC20 TRH enhancement; enhancement, % at 2 µM; hit rate 0.66% among 360,000; in the data active = enhancement above about 30%; note: 0% is about no effect
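Enhancer read-out: after compound pinning and an initial kinetic agonist-mode read, an EC20 of TRH (10 nM final) was injected and fluo-8 calcium signal (Ex 480/Em 530) followed at 1 s/cycle for 100 cycles in TRHR-expressing cells.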
TRHR ag = activates the human TRH receptor; P34981; TRHR cells, calcium flux fluo-8, FDSS agonist mode; activation, % at 2 µM; hit rate 0.18% among 360,000; AID 493084; note: 0% is about no effect
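Fluo-8-loaded TRHR cells; 10 s baseline, compound added, kinetic Ca2+ fluorescence read 1/s, agonist mode.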
D1 agonist = agonists of human D1 dopamine receptor | P21728 | HEK293 T-REx D1 cells, calcium flux, agonist mode | activation, % at 2 µM | hit rate 1% among 360,000 | AID 504660; note: 0% is about no effect
Target sequence (P21728 whole entry, looked up): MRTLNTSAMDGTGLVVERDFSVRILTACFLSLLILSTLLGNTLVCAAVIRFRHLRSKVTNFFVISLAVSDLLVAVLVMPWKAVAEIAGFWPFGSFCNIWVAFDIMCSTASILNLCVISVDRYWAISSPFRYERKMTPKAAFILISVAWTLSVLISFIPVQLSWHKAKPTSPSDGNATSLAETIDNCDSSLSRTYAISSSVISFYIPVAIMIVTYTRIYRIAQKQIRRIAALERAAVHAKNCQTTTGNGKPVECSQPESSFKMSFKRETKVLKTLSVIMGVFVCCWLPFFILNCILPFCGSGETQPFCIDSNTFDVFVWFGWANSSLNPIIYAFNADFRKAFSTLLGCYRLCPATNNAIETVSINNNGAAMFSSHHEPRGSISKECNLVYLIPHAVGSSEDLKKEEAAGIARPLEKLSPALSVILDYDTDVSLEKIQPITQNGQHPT
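Inducible HEK293 T-REx D1 cells, force-coupled to calcium signalling, were plated at 4000 cells/well with tetracycline and held overnight at 30 C. After no-wash calcium dye loading, compound-evoked calcium rise over 180 s flagged agonists.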
D1 antagonist = blocks dopamine activation of the human D1 receptor; P21728; HEK293 TREx D1 cells, calcium flux, dopamine EC80; hits give low values; activity change, negative = inhibition, % at 10 µM; hit rate 3.2% among 360,000; AID 504652; in the data active = activity change below about -30%; note: % is set by controls: 0 for no effect and ±100 for the full control effect
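Tetracycline-induced HEK293 T-REx cells with force-coupled D1 receptor were loaded with a no-wash calcium dye. Compound was added after a 10 s baseline and read kinetically for 180 s; EC80 dopamine was then added and calcium flux followed another 180 s.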
D1 PAM = human D1 dopamine receptor positive modulation. HEK293 TREx D1 cells, calcium flux, dopamine EC20 potentiation. P21728. hit rate 0.036% among 360,000. potentiation, % at 10 µM. AID 504651; in the data active = potentiation above about 30%; note: 0% is about no effect
* hit, by the source's call; nt = no result shown. This is a sample that favours compounds with a hit; in the whole collection about 4.7% have one here. Cut-off read from the data, not from the text of the source, unless noted: active = activation above about 30%; inactive = the rest.

SMILES | TRHR enhancer | TRHR ag | D1 agonist | D1 antagonist | D1 PAM
COc1cccc(NC(=O)c2nnn(Cc3cccc(C(F)(F)F)c3)c2N)c1 | 13.8 | -0.8 | 62.9* | -7.1 | -4.1
Cc1ccc(SCc2nc(-c3ccc(C(=O)NCC(C)c4ccccc4)cc3)oc2C)cc1 (stereo not given) | 10.0 | 4.0 | 30.4* | -4.8 | 3.5
COc1ccc(N(Cc2ccccc2)S(=O)(=O)c2ccc(C)cc2)cc1 | -5.1 | 1.4 | 14.6 | -30.3* | -7.2
Clc1cccc(-c2ccc(/C=N/n3cnnc3)o2)c1Cl | -1.9 | -1.1 | 1.1 | -61.1* | -5.5
O=S(=O)(Nc1cccnc1)c1ccc(Cl)c(C(F)(F)F)c1 | -1.4 | 0.5 | 1.1 | -37.7* | -7.3
CC1CC(N(C(=O)c2ccco2)c2ccccc2)c2ccccc2N1C(=O)c1ccco1 (stereo not given) | 11.7 | -0.7 | 0.6 | 21.1 | 8.2
CCCCSCCCNC(=O)CN1C(=O)COc2ccc(S(=O)(=O)N3CCC(C)CC3)cc21 | -9.1 | -1.1 | 7.6 | -4.3 | -2.9
CN(C)CCNc1ncnc2c1sc1nc(-c3ccccc3)c3c(c12)CCCC3 | 3.6 | 1.8 | 13.8 | -79.7* | -21.8
CCCCCCn1c(=O)[nH]c2nc3cc(N)ccc3nc2c1=O | 30.6* | 129.6* | 451.4* | -14.0 | 16.3
C=CCNC(=S)NNC(=O)CC12CC3CC(CC(C3)C1)C2 | -26.0 | 0.2 | 0.6 | -42.2* | -15.4
COC(=O)c1scc(C)c1NC(=O)/C=C/C(=O)O | -1.9 | 0.2 | 2.4 | -47.0* | -4.2
CCc1ccccc1NC(=O)NC(CC)Cn1nnc2ccccc2c1=O (stereo not given) | -20.2 | 0.3 | 0.5 | 2.5 | -0.8
CCC(CC)NC(=O)COC(=O)c1cc(Br)ccc1Cl | 23.2 | -0.7 | 0.1 | -35.6* | -4.6
O=C1CCCc2c1cc(C(=O)O)c(=O)n2-c1ccccc1 | 2.9 | 0.8 | -0.1 | 4.8 | 4.6
CCN(C(=O)C(=O)Nc1ccc2nc3n(c(=O)c2c1)CCCCC3)c1ccc(F)cc1 | 4.0 | -1.1 | 1.3 | -38.8* | 2.0
CCC(C)(C)NC(=O)C(c1ccc(OC)cc1)N(C(=O)CCC(=O)Nc1cc(C)on1)c1ccc(F)cc1 (stereo not given) | 17.5 | -0.5 | 3.5 | -9.1 | -10.1
COCCN(C(=O)c1cccc(N2C(=O)CCC2=O)c1)c1nc(-c2ccc([N+](=O)[O-])cc2)cs1 | -4.9 | 0.1 | 10.1 | -15.2 | -2.8
CC1CCC(NC(=O)CN2C(=O)C3CC=CCC3C2=O)CC1 (stereo not given) | 4.1 | -0.8 | 1.7 | 15.0 | -4.7
Cc1nc(-c2cccnc2)sc1C(=O)Nc1ccc(C(F)(F)F)cc1 | 3.8 | 0.9 | 2.0 | -33.3* | -3.5
NC(=O)C1CCN(C(=O)c2cc3n(n2)C(C(F)(F)F)CC(c2ccco2)N3)CC1 (stereo not given) | 4.0 | -0.1 | -0.3 | -40.1* | 11.8
CCOc1ccc(N(CC(=O)Nc2cccc(Cl)c2)S(=O)(=O)c2c(C)noc2C)cc1 | 6.4 | 1.1 | 4.3 | -36.2* | -6.2
Cn1c(=O)c(=O)n(C)c2cc(N3CCCC3)c(NC(=O)c3ccccc3Cl)cc21 | -0.4 | -0.3 | -0.3 | -7.6 | 3.4
Clc1ccc(OCCN2CCOCC2)cc1 | 36.0* | -0.5 | 4.6 | -20.8 | 0.9
COc1ccc(Cn2c(CCC(=O)Nc3cc(OC)c(OC)c(OC)c3)nc3cccnc32)cc1 | 2.2 | -2.3 | 4.0 | -47.2* | -2.5
Cc1nn(-c2ccccc2)c2sc(C(=O)Nc3ccc(Cl)cc3Cl)cc12 | 5.7 | 0.3 | -1.4 | -82.8* | 2.9
SMILES | TRHR enhancer | TRHR ag | D1 agonist | D1 antagonist | D1 PAM
Cc1ccc2[nH]c(=O)c3cc(C(=O)NC4CCC(C)CC4)sc3c2c1 (stereo not given) | -0.5 | 0.3 | 0.7 | -42.8* | -5.2
COc1ccccc1NC(=O)c1c(C)cc(C)nc1SCC(=O)Nc1cccc(C)c1 | -6.4 | 3.4 | 72.3* | -0.6 | 0.2
CCC(C(=O)Nc1ccc(S(=O)(=O)N(C)C2CCN(C)CC2)cc1)c1ccccc1 (stereo not given) | 4.2 | 3.0 | 30.3* | -14.3 | -9.1
C/C(=N/NC(=O)NC12CC3CC(CC(C3)C1)C2)c1ccccc1 | 0.4 | 0.3 | 0.3 | 7.9 | 11.0
COc1ccc(Cl)cc1NC(=O)c1ccccc1C | -2.9 | -0.3 | 1.4 | -43.5* | -18.2
Cc1cc(-c2nnc(CCC(=O)NCCc3ccccc3F)o2)no1 | -3.9 | 0.2 | 1.4 | -7.9 | -0.2
CCCn1cc(S(=O)(=O)c2ccccc2)c(=O)c2cc(F)c(N3CCCCCC3)cc21 | 13.7 | -0.9 | 2.7 | 8.9 | 0.9
Cc1ccc(CNC(=O)/C(C#N)=C\c2ccc(N(C)C)cc2)cc1 | -7.0 | 2.0 | 17.5 | 3.3 | -2.1
CCN1C=C(Cc2ccccc2C)C2=C(C1)C(c1ccccc1C)C(C#N)=C(N)O2 (stereo not given) | 6.7 | -0.6 | 2.3 | -4.6 | -6.9
O=C(Cn1c(=O)oc2cc(Cl)ccc21)Nc1cccc(C(F)(F)F)c1 | -0.9 | 0.2 | 27.2 | -46.9* | -7.2
COc1cccc(CN2CCNC(=O)C2CC(=O)N(C)C2CCOCC2)c1OC (stereo not given) | 3.6 | 1.1 | 1.9 | 7.2 | 3.4
CC(c1ccccc1)C(CC(=O)O)C(=O)NC1CCCCC1 (stereo not given) | -2.6 | -1.0 | 0.9 | -30.8* | -4.5
Fc1cccc(Nc2nc(N3CCOCC3)nc(N3CCOCC3)n2)c1 | -1.8 | -1.1 | 1.6 | 1.1 | -9.4
O=C(C1CCN(S(=O)(=O)c2cccc3nsnc23)CC1)N1CCc2ccccc2C1 | -3.7 | -0.9 | 2.5 | -44.0* | -14.4
Clc1cccc(C2Nc3cccc4cccc(c34)N2)c1Cl | -11.2 | -0.2 | 2.0 | -35.8* | -12.2
COC(=O)N/N=C/c1ccc(-c2ccccc2Cl)o1 | 0.1 | -0.6 | 0.5 | -13.7 | -7.2
CCN(/C=N/c1sc2c(c1C#N)CC(C)(C)NC2(C)C)CC | 3.0 | -0.4 | -1.4 | -13.4 | -3.6
CN1CCN(Cc2c(O)ccc3cc(-c4ccccc4)c(=O)oc23)CC1 | 0.1 | 2.0 | 0.6 | -4.4 | -1.2
Cc1cc2c(c(=O)n1Cc1ccccc1)C1O[C@](c3ccsc3)(Cc3ccccc31)O2 | -1.8 | 3.1 | 1.1 | -15.4 | -1.6
COC(=O)c1ccc(N2CCN(CC(=O)c3ccc(-c4ccccc4)cc3)CC2)c([N+](=O)[O-])c1 | -1.6 | -0.4 | 1.6 | -34.3* | -7.8
O=C(CCC(=O)OCC(F)(F)C(F)F)Nc1ccc(F)cc1F | 5.1 | -0.4 | 3.3 | -60.4* | -4.3
CCOc1ccc(-c2nnc3ccc(SCC(=O)Nc4nc5ccccc5s4)nn23)cc1 | 1.4 | 0.4 | 0.0 | 7.5 | -10.1
